Source: PubChem (National Center for Advancing Translational Sciences (NCATS))
This is a sample that favours compounds with a hit; in the whole collection about 8.8% have one here.
KB-3-1 cytotox = qHTS assay for MDR1-selective chemotherapeutics: Primary screen using the parental adenocarcinoma cell KB-3-1; Potency, µM (doses to about 46.1 µM), usual class: cytotoxic; AID 1347075, 2019; KB-3-1 viability, CellTiter-Glo ATP luminescence, 72 h; 400,000 compounds, 1.4% hits; also: nearly all actives have a fitted effect of over 60% in size
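Viability of parental KB-3-1 cells, measured by CellTiter-Glo luminescence, followed a 72 h incubation at 37 °C with pinned compounds in phenol-red-free DMEM containing 10% FBS.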
IL1B secr inh = qHTS for Inhibitors of Inflammasome Signaling: IL-1-beta AlphaLISA Primary Screen | THP-1 LPS/ATP IL-1B secretion, AlphaLISA, 16 h; active compounds read low | activity change, % at 57.5 µM | 360,000 compounds, 4.7% hits | AID 743279, 2014; in the data active = activity change below about -50%; inconclusive = mostly about -30% to -49%
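THP-1 cells pretreated 1 hr with compounds (up to 57.5 uM final), then stimulated with LPS (250 ng/mL final) plus ATP (1.25 mM final); secreted IL-1B measured by AlphaLISA after 16 hr, decreased signal indicating inhibition.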
HT1080 IDH1KD tx = qHTS for induction of synthetic lethality in tumor cells producing 2HG: qHTS for the HT-1080-IDH1KD cell line; Potency, µM (top dose mostly 46.1 µM), actives largely listed as cytotoxic; HT-1080 IDH1 knockdown viability, ATP luminescence, 48 h; 360,000 compounds, 2% hits; AID 686971, 2013
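Viability of IDH1-knockdown HT-1080 fibrosarcoma cells was assessed by CellTiter-Glo after 48 h at 37 °C with titrated compound; concentration-effect curves were classified by fit quality and response size.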
HT1080NT lethal = qHTS for induction of synthetic lethality in tumor cells producing 2HG: qHTS for the HT-1080-NT fibrosarcoma cell line; Potency, µM (top dose mostly 46.1 µM), most hits filed as cytotoxic; 360,000 compounds, 1.6% hits; HT-1080-NT fibrosarcoma viability, CellTiter-Glo ATP luminescence, 48 h;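 also: NT is the 2HG producing partner of a matched IDH1 knockdown line; nearly all actives have a fitted effect of over 55% in size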
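A 48-hour cytotoxicity screen used HT-1080-NT cells plated 2 hours before compound delivery. ATP-based CellTiter-Glo luminescence measured viability, normalized to DMSO and no-cell controls.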
KB-V1 cytotox = qHTS assay for MDR1-selective chemotherapeutics: Primary screen using the drug-selected MDR subline cells KB-V1; KB-V1 MDR cells viability, CellTiter-Glo, 72 h; Potency, µM (doses to about 46.1 µM), actives largely listed as cytotoxic; 400,000 compounds, 3.4% hits; also: nearly all actives have a fitted effect of over 60% in size
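Following 72 h at 37 degrees C with compound, KB-V1 cell viability was read by CellTiter-Glo luminescence, medium being phenol-red-free DMEM plus 10% FBS; concentration-response parameters came from normalized, curve-fitted qHTS data.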
A number is an active result; [ ] = remark or other dose. Unless noted, calls follow the shape of the dose curve; as a rule, active = well fitted curve in the direction sought with a large enough effect; inconclusive = small, poorly fitted or top-dose-only effect, or another doubt; inactive = no such curve, though single readings can be large; an effect the other way counts as inactive or inconclusive.

For Cc1cccc(Oc2sc(C(=O)c3ccccc3)c(N)c2C#N)c1C the results were KB-3-1 cytotox inactive, IL1B secr inh -61.5, HT1080 IDH1KD tx inactive, HT1080NT lethal inactive and KB-V1 cytotox inactive.
Screening Cc1ccc2nc(Cl)c(/C=N/Nc3nc(C)cc(C)n3)c(=O)n2c1 returned KB-3-1 cytotox inactive, IL1B secr inh -97.2, HT1080 IDH1KD tx inactive, HT1080NT lethal inactive and KB-V1 cytotox inconclusive.
Screening OCCN1CCN(c2ncnc3c2ncn3[C@H]2CN(Cc3ccc(-c4ccccc4)cc3)C[C@@H](CO)O2)CC1 returned KB-3-1 cytotox inactive, IL1B secr inh inactive, HT1080 IDH1KD tx inconclusive, HT1080NT lethal 20.6µM and KB-V1 cytotox inactive.
For O=C1N/C(=C/c2ccc(N3CCCC3)cc2)C(=O)N1c1ccccc1 the results were KB-3-1 cytotox inactive, IL1B secr inh inactive, HT1080 IDH1KD tx inactive, HT1080NT lethal inactive and KB-V1 cytotox inactive.
`CCN(CC)c1ccc2cc(-c3nc4ccccc4[nH]3)c(=O)oc2c1` gave KB-3-1 cytotox inconclusive, IL1B secr inh inactive, HT1080 IDH1KD tx inactive, HT1080NT lethal inactive and KB-V1 cytotox inconclusive.
Screening O=c1[nH]c(=O)n(C(c2ccccc2)(c2ccccc2)c2ccccc2)cc1N(CCO)CCO returned KB-3-1 cytotox inconclusive, IL1B secr inh -51, HT1080 IDH1KD tx inactive, HT1080NT lethal inactive and KB-V1 cytotox 16µM.
`COc1ccc2[nH]cc(S(=O)(=O)c3ccc(C)c(C)c3)c(=O)c2c1` gave KB-3-1 cytotox inactive and KB-V1 cytotox inactive.
Fc1ccc(N/N=C2/CC(c3ccccc3)Oc3ccccc32)c(F)c1 (stereo not drawn) was read as KB-3-1 cytotox inactive, IL1B secr inh -52.0, HT1080 IDH1KD tx inactive, HT1080NT lethal inactive and KB-V1 cytotox inactive.
For CCN(Cc1ccccc1)S(=O)(=O)c1ccc(C(=O)N(CCCN(C)C)c2nc3c(C)c(C)ccc3s2)cc1 the results were KB-3-1 cytotox inconclusive, IL1B secr inh -84, HT1080 IDH1KD tx 18µM, HT1080NT lethal inconclusive and KB-V1 cytotox inconclusive.
`COC(=O)[C@@]1(Cc2ccc(F)cc2)[C@H]2c3cc(C(=O)N(C)C)n(Cc4ccc(C)c(F)c4F)c3C[C@H]2CN1C(=O)c1ccccc1` gave KB-3-1 cytotox inconclusive, IL1B secr inh -75, HT1080 IDH1KD tx inconclusive, HT1080NT lethal inconclusive and KB-V1 cytotox inconclusive.
Screening COc1ccc(NC(=O)CSc2nnc(-c3ccccc3Cl)n2Cc2ccco2)c(OC)c1 returned KB-3-1 cytotox inactive, IL1B secr inh inconclusive, HT1080 IDH1KD tx inactive, HT1080NT lethal inactive and KB-V1 cytotox inactive.
Screening CCN(CCO)Cc1csc2ccc(C(C)(C)C)cc12 returned KB-3-1 cytotox inactive, IL1B secr inh -56.5, HT1080 IDH1KD tx inactive, HT1080NT lethal inactive and KB-V1 cytotox inactive.
Screening Cc1ccc(C2=NOC(=O)/C2=C\c2ccccc2)cc1 returned KB-3-1 cytotox inactive, IL1B secr inh inactive, HT1080 IDH1KD tx inactive, HT1080NT lethal inactive and KB-V1 cytotox inactive.
For CCOc1ccc(CN2CCN(c3ncnc4scc(-c5ccccc5)c34)CC2)cc1 the results were KB-3-1 cytotox inactive, IL1B secr inh inactive, HT1080 IDH1KD tx inactive, HT1080NT lethal inactive and KB-V1 cytotox inactive.
Cc1ccc(NC(=O)c2cc(N3CCOCC3)nc3ccccc23)cc1 was read as KB-3-1 cytotox inactive, IL1B secr inh inactive, HT1080 IDH1KD tx inconclusive, HT1080NT lethal 10µM and KB-V1 cytotox inactive.
C/C(CC(=O)Nc1ccc(Cl)cc1Cl)=N\NC(N)=S was read as KB-3-1 cytotox inactive, IL1B secr inh inactive, HT1080 IDH1KD tx 7.9µM, HT1080NT lethal 10µM and KB-V1 cytotox inactive.
`O=C(Nc1cccc(S(=O)(=O)NC2=NCCCCC2)c1)c1ccc(Cl)cc1` gave KB-3-1 cytotox inconclusive, IL1B secr inh inactive, HT1080 IDH1KD tx inactive, HT1080NT lethal inactive and KB-V1 cytotox inconclusive.
For CC(C)CC(=O)Nc1ccc2c(c1)nc(CCN1CCOCC1)n2C the results were KB-3-1 cytotox inactive, IL1B secr inh inactive, HT1080 IDH1KD tx inactive, HT1080NT lethal inactive and KB-V1 cytotox inactive.
For O=C(CSc1nnc(-c2cccnc2)n1Cc1ccccc1)NCc1ccco1 the results were KB-3-1 cytotox inactive, IL1B secr inh inactive, HT1080 IDH1KD tx inactive, HT1080NT lethal inactive and KB-V1 cytotox inactive.
For COc1ccc(OC)c(C2=Nn3c(nnc3C3CCCCC3)SC2)c1 the results were KB-3-1 cytotox inactive, IL1B secr inh inactive, HT1080 IDH1KD tx inconclusive, HT1080NT lethal inconclusive and KB-V1 cytotox inconclusive.
`COc1ccccc1NS(=O)(=O)c1cccc(NC(=O)Nc2cccc(Cl)c2)c1` gave KB-3-1 cytotox inconclusive, IL1B secr inh -65, HT1080 IDH1KD tx inconclusive, HT1080NT lethal inactive and KB-V1 cytotox inactive.
For C=CCNC(=O)c1onc(CSc2cc(C)cc(C)c2)c1C(=O)NCC=C the results were KB-3-1 cytotox inconclusive, IL1B secr inh -103.8, HT1080 IDH1KD tx inactive, HT1080NT lethal inactive and KB-V1 cytotox inactive.
For COc1ccc(NC(=O)CSc2nc(-c3cccs3)cc(C(F)(F)F)n2)cc1Cl the results were KB-3-1 cytotox inactive and KB-V1 cytotox 5.2µM.
`CCc1ccc2[nH]c(=O)c(CN(Cc3ccccc3OC)C(=O)Nc3ccccc3OC)cc2c1` gave KB-3-1 cytotox inconclusive, IL1B secr inh -60, HT1080 IDH1KD tx inactive, HT1080NT lethal inactive[9.24 µM] and KB-V1 cytotox inactive.
Screening O=C(NCCCN1CCCCCC1)c1ccc2c(Cl)c3c(nc2c1)CCCC3 returned KB-3-1 cytotox inconclusive, IL1B secr inh -71, HT1080 IDH1KD tx inconclusive, HT1080NT lethal inactive and KB-V1 cytotox inactive.
Screening Oc1ccc(Cl)cc1Nc1nc(NCC2CCCO2)c2ccccc2n1 (stereo not drawn) returned KB-3-1 cytotox inactive and KB-V1 cytotox inactive.
For Cc1cc(NCCCN(C)C)n2nc(-c3cccs3)cc2n1 the results were KB-3-1 cytotox inactive, IL1B secr inh -109, HT1080 IDH1KD tx inactive[9.24 µM], HT1080NT lethal inactive and KB-V1 cytotox inactive.
